From PubChem BioAssay (Tox21)
“And” between values parts separate entries of the source, which are not always exact repeats. Equal entries are not always repeated. Inconclusive results are not listed. Where a call stands in place of a potency, no number is given. Where a structure was tested more than once in an assay, its records may differ in their call. The source made the active and inactive calls. Unless noted, calls come from the whole dose curve; as a rule, active = well fitted curve in the direction sought with a large enough effect in the repeat runs; inconclusive = weak or mixed curves; inactive = no such curve, though single readings can be large; an effect the other way counts as inactive or inconclusive.

Assays:
[1] = A CellTox Green Cytotoxicity Assay to monitor cytotoxicity in HEK293 cells - 32 hour (AID 1224881); note: nearly all actives have a fitted effect of over 40% in size; note: potency is the fitted concentration of half-maximal effect
In short: (§1)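 Read-out: fluorescence of a cell-impermeant cyanine dye staining DNA of dead cells, proportional to cytotoxicity. HEK293, 600 cells/well with reagent, compound (23 nL DMSO) added after 5 h; reads at 0, 8, 16, 24, 32, 40 h.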

[2] = A CellTox Green Cytotoxicity Assay to monitor cytotoxicity in HepG2 cells - 0 hour (AID 1224882); note: nearly all actives have a fitted effect of over 35% in size
In short: (§2)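 HepG2, 600 cells/well premixed w/ CellTox Green; 5 h settle, 37 C/5% CO2; pintool cpd add (DMSO); 37 C, 40 h; fluorescence read at 0, 8, 16, 24, 32, 40 h.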

[3] = A CellTox Green Cytotoxicity Assay to monitor cytotoxicity in HepG2 cells - 32 hour (AID 1224883); note: nearly all actives have a fitted effect of over 50% in size; note: potency is the fitted concentration of half-maximal effect
In short: as §2

[4] = A CellTox Green Cytotoxicity Assay to monitor cytotoxicity in HEK293 cells - 8 hour (AID 1224884); note: nearly all actives have a fitted effect of over 35% in size; note: potency is the fitted concentration of half-maximal effect
In short: as §1

[5] = qHTS RealTime-Glo MT Cell Viability Assay in HepG2 cells - 16 hour (AID 1224885); note: nearly all actives have a fitted effect of over 50% in size; note: potency is the fitted concentration of half-maximal effect
In short: (§3)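 HepG2 suspension premixed with RealTime-Glo reagents is plated at 600 cells per well and left 5 h at 37 C/5% CO2. Compounds in DMSO then go in, and bioluminescence reflecting viable cell number is recorded over 40 h.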

[6] = qHTS RealTime-Glo MT Cell Viability Assay in HEK293 cells - 8 hour (AID 1224887); note: nearly all actives have a fitted effect of over 50% in size; note: potency is the fitted concentration of half-maximal effect
In short: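 Luminescence readout at each listed time point; HEK293, 600 cells/well, RealTime-Glo MT reagent added with cells; compounds pinned (23 nL in DMSO) after 5 h at 37 C; continuous culture at 37 C.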

[7] = A CellTox Green Cytotoxicity Assay to monitor cytotoxicity in HEK293 cells - 16 hour (AID 1224888); note: nearly all actives have a fitted effect of over 35% in size; note: potency is the fitted concentration of half-maximal effect
In short: as §1

[8] = qHTS RealTime-Glo MT Cell Viability Assay in HepG2 cells - 0 hour (AID 1224889); note: nearly all actives have a fitted effect of over 50% in size
In short: as §3

[9] = A CellTox Green Cytotoxicity Assay to monitor cytotoxicity in HepG2 cells - 8 hour (AID 1224890); note: nearly all actives have a fitted effect of over 45% in size; note: potency is the fitted concentration of half-maximal effect
In short: as §2

[10] = qHTS assay to identify small molecule antagonists of the estrogen receptor alpha (ER-alpha) signaling pathway using the BG1 cell line in the presence of 0.1 nM 17-beta-estradiol - cell viability counter screen (AID 1259241); note: nearly all actives have a fitted effect of over 40% in size
In short: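 VM7Luc4E2 cells (endogenous full-length ER-alpha, 4xERE-luciferase), cultured 5 days in charcoal-stripped serum, exposed to compounds with 0.1 nM 17beta-estradiol (final) for 22 hr at 37C. Viability read in same wells as live-cell protease fluorescence after 30 min.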

[11] = qHTS assay to identify small molecule antagonists of the androgen receptor (AR) signaling pathway using the MDA cell line in the presence of 0.5 nM R1881 - cell viability counter screen (AID 1259242); note: nearly all actives have a fitted effect of over 45% in size; note: potency is the fitted concentration of half-maximal effect
In short: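 Live-cell protease fluorescence, CellTiter-Fluor, 30 min at 37C. Cells: MDA-kb2, 3,000/well, preincubated 5 hr. Compounds plus 0.5 nM R1881 final, 16 hr, 37C, 0% CO2.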

[12] = target: Estrogen receptor (Homo sapiens) (UniProt P03372); assay: qHTS assay to identify small molecule antagonists of the estrogen receptor alpha (ER-alpha) signaling pathway using the BG1 cell line in the presence of 0.1 nM 17-beta-estradiol (AID 1259244); note: nearly all actives have a fitted effect of over 50% in size; note: potency is the fitted concentration of half-maximal effect
In short: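 Luminescence after ONE-Glo (30 min, room temperature) measured ERE-luciferase activity in VM7Luc4E2 cells treated 22 h with compound and 0.1 nM final 17beta-estradiol as stimulator.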

[13] = qHTS assay to identify small molecule HDAC inhibitors (AID 1259364);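 note: wild-type HCT-116 cells with endogenous class I/II HDAC activity; top concentration of the series differs between compounds; nearly all actives have a fitted effect of over 45% in size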
In short: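 HCT-116 (wild type), 1,500 cells/well, overnight; compound 2 hr 37C 5% CO2; HDAC-Glo I/II reagent 30 min RT; luminescence readout.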

[14] = qHTS assay to identify small molecule HDAC inhibitors - cell viability counter screen (AID 1259365); note: nearly all actives have a fitted effect of over 50% in size; note: potency is the fitted concentration of half-maximal effect
In short: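 Wild-type HCT-116 cells, 1,500/well, cultured overnight, then compound-treated 2 h at 37 C. Viability measured as ATP luminescence with CellTiter-Glo after 30 min at room temperature.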

[15] = qHTS assay to identify small molecule agonists of the sonic hedgehog signaling (Shh) pathway - cell viability counter screen (AID 1259366); note: nearly all actives have a fitted effect of over 50% in size; note: potency is the fitted concentration of half-maximal effect
In short: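 NIH/3T3-derived Gli1-Luc reporter cells, 2,000 per well, received compound after 4 h and were treated about 23 h at 37C. Viability measured in the same wells by CellTiter-Fluor fluorescence after 1 h.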

[16] = qHTS assay to identify small molecule antagonists of the sonic hedgehog signaling (Shh) pathway - cell viability counter screen (AID 1259367); note: nearly all actives have a fitted effect of over 55% in size; note: potency is the fitted concentration of half-maximal effect
In short: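 Cytotoxicity was assessed in parallel with Shh reporter activity by measuring live-cell protease fluorescence (CellTiter-Fluor) in NIH/3T3 cells stably carrying Gli1-Luc, treated with compound under conditioned medium stimulation for 23 hr plus 1 hr reagent incubation.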

[17] = qHTS assay to identify small molecule agonists of the sonic hedgehog signaling (Shh) pathway (AID 1259368; calls by dose curve;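 note: NIH/3T3-derived 3T3Gli1-Luc cells carrying a stable Gli1-driven firefly luciferase reporter; series mostly up to about 92 µM; nearly all actives have a fitted effect of over 15% in size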)
In short: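 Read-out: firefly luciferase luminescence from a Gli1 response element reporter stably integrated in NIH/3T3-derived 3T3Gli1-Luc cells, measured 30 min at room temperature after reagent addition. Compound exposure lasted 24 hr at 37 C, 5% CO2.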

[18] = qHTS RealTime-Glo MT Cell Viability Assay in HEK293 cells - 24 hour (AID 1224886); note: nearly all actives have a fitted effect of over 50% in size; note: potency is the fitted concentration of half-maximal effect
In short: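 Reads taken at 0, 8, 16, 24, 32 and 40 h from the same wells. HEK293 cells (600/well) carried RealTime-Glo reagents from seeding, with compound added after a 5 h settle at 37 C.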

[19] = qHTS assay to identify small molecule phospholipidosis (PLD) inducers (AID 1259344; active = well fitted curve in the direction sought with a large enough effect; an effect the other way counts as inactive or inconclusive)
In short: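 Cells (HepG2, 900 per well) attach for 4 h, receive LipidTOX Red and compound together, incubate 24 h at 37 C, are fixed 30 min with paraformaldehyde/Hoechst, then imaged at one site per well.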

[20] = target: Androgen receptor (Homo sapiens) (UniProt P10275); assay: qHTS assay to identify small molecule antagonists of the androgen receptor (AR) signaling pathway using the MDA cell line in the presence of 0.5 nM R1881 (AID 1259243)
In short: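 MDA-kb2, MMTV-luc (AR/GR elements); 3,000 cells/well; cpd + 0.5 nM R1881 final; 16 hr 37C, 0% CO2; ONE-Glo 30 min RT; luminescence.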

Chain of Estrogen receptor (Homo sapiens) (P03372 whole entry, looked up): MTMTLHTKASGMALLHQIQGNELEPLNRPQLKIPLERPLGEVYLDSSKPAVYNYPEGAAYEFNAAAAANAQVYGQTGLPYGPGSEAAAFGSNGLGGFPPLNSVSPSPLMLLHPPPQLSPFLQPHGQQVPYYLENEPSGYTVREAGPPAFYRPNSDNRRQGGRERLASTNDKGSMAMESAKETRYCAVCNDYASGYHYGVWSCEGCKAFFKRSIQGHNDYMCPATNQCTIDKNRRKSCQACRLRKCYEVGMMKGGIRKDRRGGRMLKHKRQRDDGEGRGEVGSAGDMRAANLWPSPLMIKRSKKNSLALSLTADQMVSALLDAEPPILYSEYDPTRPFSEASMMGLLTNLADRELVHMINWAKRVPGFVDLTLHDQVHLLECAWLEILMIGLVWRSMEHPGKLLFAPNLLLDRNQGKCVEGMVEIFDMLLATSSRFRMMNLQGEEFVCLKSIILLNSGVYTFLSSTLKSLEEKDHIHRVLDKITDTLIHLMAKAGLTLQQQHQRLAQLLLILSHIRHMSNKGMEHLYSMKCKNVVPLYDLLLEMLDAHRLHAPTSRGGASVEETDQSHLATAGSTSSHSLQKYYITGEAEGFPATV
Chain of Androgen receptor (Homo sapiens) (P10275 whole entry, looked up): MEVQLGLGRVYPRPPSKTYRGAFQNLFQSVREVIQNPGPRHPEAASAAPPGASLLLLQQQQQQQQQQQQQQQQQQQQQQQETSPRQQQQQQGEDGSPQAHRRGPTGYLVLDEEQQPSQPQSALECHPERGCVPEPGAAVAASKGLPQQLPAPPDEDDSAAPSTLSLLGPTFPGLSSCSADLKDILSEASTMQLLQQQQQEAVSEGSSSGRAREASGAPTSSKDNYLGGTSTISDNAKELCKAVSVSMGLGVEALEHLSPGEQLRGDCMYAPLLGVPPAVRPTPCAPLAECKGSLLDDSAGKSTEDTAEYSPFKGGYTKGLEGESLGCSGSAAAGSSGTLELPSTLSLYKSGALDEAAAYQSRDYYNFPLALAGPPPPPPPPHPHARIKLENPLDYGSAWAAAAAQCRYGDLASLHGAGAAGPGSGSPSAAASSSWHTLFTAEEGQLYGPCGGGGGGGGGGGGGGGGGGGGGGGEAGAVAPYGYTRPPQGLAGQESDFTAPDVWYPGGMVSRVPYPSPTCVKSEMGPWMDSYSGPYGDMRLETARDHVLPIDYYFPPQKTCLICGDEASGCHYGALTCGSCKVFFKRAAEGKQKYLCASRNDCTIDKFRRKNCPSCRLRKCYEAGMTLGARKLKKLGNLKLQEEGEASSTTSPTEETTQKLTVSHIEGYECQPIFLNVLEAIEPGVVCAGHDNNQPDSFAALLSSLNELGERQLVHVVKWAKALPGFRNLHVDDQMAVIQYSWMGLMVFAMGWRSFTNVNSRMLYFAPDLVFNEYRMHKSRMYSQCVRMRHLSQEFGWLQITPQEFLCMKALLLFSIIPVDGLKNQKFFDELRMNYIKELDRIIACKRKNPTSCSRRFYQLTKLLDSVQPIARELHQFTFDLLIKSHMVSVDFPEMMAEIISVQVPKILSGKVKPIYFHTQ

Row | Compound | Potency [1] | Potency [2] | Potency [3] | Potency [4] | Potency [5] | Potency [6] | Potency [7] | Potency [8] | Potency [9] | Potency [10] | Potency [11] | Potency [12] | Potency [13] | Potency [14] | Potency [15] | Potency [16] | Potency [17] | Potency [18] | Potency [19] | Potency [20]
1 | CCCCCc1ccc(Cl)cc1 | inactive | inactive | inactive | inactive | inactive | inactive | inactive | inactive | inactive | inactive | inactive | inactive | inactive | inactive | inactive | inactive | inactive |  |  | 
2 | O=C1CCc2ccc(OCCCCN3CCN(c4cccc(Cl)c4Cl)CC3)cc2N1 | inactive | inactive | 26.8 µM (active) | inactive |  | 21.3 µM (active) | inactive | inactive | inactive |  | 29.8 µM (active) |  | inactive | inactive |  | inactive | inactive | 9.52 µM (active) | inactive | 
3 | O=S(=O)(O)c1ccccc1/C=C/c1ccc(-c2ccc(/C=C/c3ccccc3S(=O)(=O)O)cc2)cc1 | inactive | inactive | inactive | inactive | inactive | inactive | inactive | inactive | inactive |  | inactive | inactive | inactive | inactive |  |  | inactive | inactive |  | 
4 | S=C([S-])NCCNC(=S)[S-].S=C([S-])NCCNC(=S)[S-].[Mn+2].[Zn+2] | inactive | inactive | inactive | inactive | inactive | inactive | inactive | inactive | inactive | inactive | inactive |  | inactive | inactive |  |  | inactive |  |  | 
5 | CCCCCCCCCCCCCC[N+](C)(C)C | 29.9 µM (active) and 48.9 µM (active) and 26.8 µM (active) | inactive | 10.6 µM (active) and 17.4 µM (active) and 21.3 µM (active) | 47.3 µM (active) and 43.6 µM (active) | 16.8 µM (active) and 48.9 µM (active) | 53.1 µM (active) and inactive | 47.3 µM (active) and 48.9 µM (active) and 47.7 nM (active) | inactive | 18.8 µM (active) and 54.9 µM (active) and inactive |  | 23.5 µM (active) | 2.96 µM (active) and 3.85 µM (active) and 26.6 µM (active) | inactive | inactive | 21 µM (active) and 27.3 µM (active) and inactive | inactive | inactive | 16.8 µM (active) and 21.8 µM (active) | inactive | 
6 | COC1=C(OC)C(=O)C(CCCCCCCCCCO)=C(C)C1=O | inactive | inactive | inactive | inactive |  | 1.69 µM (active) | inactive | inactive | inactive |  | inactive |  | inactive | inactive | inactive | inactive | inactive | 4.25 µM (active) | inactive | 29.8 µM (active)
7 | CCn1c2ccccc2c2cc([N+](=O)[O-])ccc21 | inactive | inactive | inactive | inactive |  |  | inactive | inactive | inactive | inactive | inactive | inactive | inactive | inactive | inactive | inactive | inactive |  |  | 
8 | CCCCCCCCCCCCOC(=O)c1ccc(O)cc1 | inactive | inactive | inactive | inactive | inactive |  | inactive | inactive | inactive |  | inactive |  | inactive | inactive | inactive | inactive | inactive |  |  | 
9 | Oc1ccccc1O | inactive | inactive | inactive | inactive | inactive | inactive | inactive | inactive | inactive |  | inactive |  | inactive | inactive |  | 6.19 µM (active) and 15.4 µM (active) | inactive | 49.6 µM (active) and 24.5 µM (active) |  | 
10 | C#CC1(O)CC[C@H]2[C@@H]3CCC4=CCCC[C@@H]4[C@H]3CC[C@@]21C (some centres not stated) | 24.5 µM (active) and 21.3 µM (active) | inactive | 34.7 µM (active) and 19 µM (active) | 17.4 µM (active) and 23.9 µM (active) | 23.9 µM (active) | 21.3 µM (active) | 24.5 µM (active) and 21.3 µM (active) | inactive | 24.5 µM (active) and 21.3 µM (active) | inactive |  | inactive | inactive | 29.8 µM (active) | 26.6 µM (active) |  | inactive | 17.4 µM (active) and 16.9 µM (active) | inactive | 
